{"source": "PubChem BioAssay (NCATS)", "note": "Results filed as inconclusive are left out. A number with no mark means an inactive call. Active and inactive are the calls of the source. Calls follow the shape of the dose curve; as a rule, active = well fitted cell-killing curve with a large enough effect; inconclusive = small, poorly fitted or top-dose-only effect, or effect the other way; inactive = no such curve, though single readings can be large or run the other way. % is scaled to controls: 0 for no effect and ±100 for the full control effect; potency is read from the fitted curve at half-maximal effect."}
{"test": "qHTS assay to identify small molecule inhibitors of chordoma cells - UCH-1 (AID 1259355); also: nearly all actives have a fitted effect of over 55% in size", "conditions": "UCH-1 chordoma viability, CellTiter-Glo, 48 h, combination, with auranofin plus four topoisomerase inhibitors; series mostly up to 46.1 µM; activity, negative = inhibition: at the top concentration", "description": "NIH Chemical Genomics Center [NCGC]\nChordoma is a rare and slow growing tumor that can occur anywhere along the spine, from the base of the skull to the tailbone. Current treatment options for chordoma is surgery and radiation therapy for those who are not candidates for surgery. But chordomas tend to return in the same location or surrounding areas of the original tumor after surgery and/or radiation. Chemotherapy can slow down the progression of the tumor. As chordoma is slow growing, the general cytotoxic agents that kill fast growing cells are ineffective, and some patients have been reported to respond to molecularly targeted drugs.\nNCATS Pharmaceutical Collection (NPC) containing approximately 3000 clinically approved and investigational drugs were used to screen at 15 concentrations in a chordoma cell lines, UCH-1, to identify small molecule compounds that can inhibit chordoma cell growth.\nNCGC Assay Protocol Summary:\nHuman chordoma cell line UCH-1 was dispensed at 800 per well in 4uL of culture medium into white solid bottom 1536-well plates (Corning Life Sciences, Corning, NY) using a Multidrop Combi (Thermo Scientific, Waltham, MA) dispenser. The assay plates were incubated at 37 C and 5% CO2 for an overnight, and then 23nL of compounds dissolved in DMSO and positive control were transferred using a Pintool station (Wako, San Diego, CA). Compound treatment was followed by the addition of 1uL of the combination compounds (1uM Auranofin, 500nM each of Camptothecin, Doxorubicin, Rubitecan, and Topotecan) and assay medium to each well of the assay plates using Flying Reagent Dispenser (FRD, Aurora Discovery, San Diego, CA). The assay plates were incubated at 37 C and 5% CO2 for 48hr. Then 5uL of CellTiter-Glo reagent (Promega Corporation, Madison, WI) was added to each well of the assay plates using FRD. After 30min incubation at room temperature, the luminescence signal was quantified using a ViewLux plate reader (PerkinElmer, Shelton, CT)."}
{"molecule": "Cc1cnc(NC(=O)C2=C(O)c3ccccc3S(=O)(=O)N2C)s1", "activity, negative = inhibition": "-5.99%"}
{"molecule": "Cn1cnc([N+](=O)[O-])c1Sc1ncnc2nc[nH]c12", "activity, negative = inhibition": "-25.7%"}
{"molecule": "OC(CN1CCC(Cc2ccc(F)cc2)CC1)c1ccc(Cl)cc1", "note": "(stereo not given)", "activity, negative = inhibition": "16.1% [at 9.21 µM]"}
{"molecule": "O=C1CCc2cc(OCCCCc3nnnn3C3CCCCC3)ccc2N1", "activity, negative = inhibition": "15.6%"}
{"molecule": "Cc1ccc(N(CC2=NCCN2)c2cccc(O)c2)cc1", "activity, negative = inhibition": "-19.4%"}
{"molecule": "COc1ccc2nc(S(=O)Cc3ncc(C)c(OC)c3C)[nH]c2c1", "note": "(stereo not given)", "activity, negative = inhibition": "-8.24%"}
{"molecule": "CC(C)(C)NCC(O)c1ccc(O)c(CO)c1", "note": "(stereo not given)", "activity, negative = inhibition": "-28.9%"}
{"molecule": "CN1CCN(CCCN2c3ccccc3Sc3ccc(C(F)(F)F)cc32)CC1", "activity, negative = inhibition": "-37.3%"}
{"molecule": "Cc1cn[nH]c1", "activity, negative = inhibition": "-12.9%"}
{"molecule": "CCCC(CCC)C(=O)O", "activity, negative = inhibition": "-17.2%"}
{"molecule": "Nc1ccc(S(=O)(=O)Nc2ccnn2-c2ccccc2)cc1", "activity, negative = inhibition": "-20.1% [at 20.6 µM]"}
{"molecule": "NC(=O)c1cnccn1", "activity, negative = inhibition": "2.86%"}
{"molecule": "C1COC(NC(C2CC2)C2CC2)=N1", "activity, negative = inhibition": "-5.33%"}
{"molecule": "NS(=O)(=O)c1cc2c(cc1Cl)NC=NS2(=O)=O", "activity, negative = inhibition": "-20.2%"}
{"molecule": "O=NN(CCCl)C(=O)NCCCl", "activity, negative = inhibition": "0.336%"}
{"molecule": "CC(C[N+](C)(C)C)OC(N)=O", "note": "(stereo not given)", "activity, negative = inhibition": "-0.826%"}
{"molecule": "C#Cc1cccc(Nc2ncnc3cc(OCCOC)c(OCCOC)cc23)c1", "Potency": "141 nM (active)"}
{"molecule": "NCCCC(N)(C(=O)O)C(F)F", "note": "(stereo not given)", "activity, negative = inhibition": "-12.5%"}
{"molecule": "Nc1nc2ccc(OC(F)(F)F)cc2s1", "activity, negative = inhibition": "-8%"}
{"molecule": "O=C1CCC(N2C(=O)c3ccccc3C2=O)C(=O)N1", "note": "(stereo not given)", "activity, negative = inhibition": "6.43%"}
{"molecule": "Clc1ccc(Nc2nnc(Cc3ccncc3)c3ccccc23)cc1", "activity, negative = inhibition": "-14.4%"}
{"molecule": "NC(N)=NC(=O)c1nc(Cl)c(N)nc1N", "activity, negative = inhibition": "10.9%"}
{"molecule": "Oc1ccc(C2CNCCc3c2cc(O)c(O)c3Cl)cc1", "note": "(stereo not given)", "activity, negative = inhibition": "-19.7%"}
{"molecule": "N=c1nc(N2CCCCC2)cc(N)n1O", "activity, negative = inhibition": "-29.3%"}
{"molecule": "CCN(CC)CCCC(C)Nc1ccnc2cc(Cl)ccc12", "note": "(stereo not given)", "activity, negative = inhibition": "-23.4%"}
{"molecule": "CCC(C)(C)C(=O)O[C@H]1C[C@@H](C)C=C2C=C[C@H](C)[C@H](CC[C@@H]3C[C@@H](O)CC(=O)O3)[C@H]21", "activity, negative = inhibition": "-25.8% [at 20.6 µM]"}
{"molecule": "N[C@@H]1CONC1=O", "activity, negative = inhibition": "-18.6%"}
{"molecule": "Cc1[nH]c(=O)c(C#N)cc1-c1ccc2nccn2c1", "activity, negative = inhibition": "-4.56%"}
{"molecule": "CCCCNc1cc(C(=O)O)cc(S(N)(=O)=O)c1Oc1ccccc1", "activity, negative = inhibition": "-6.25% [at 20.6 µM]"}
{"molecule": "CC(=O)Oc1ccccc1C(=O)O", "activity, negative = inhibition": "-4.08%"}
{"molecule": "Cc1cc2c(C(C)C)c(O)c(O)c(C=O)c2c(O)c1-c1c(C)cc2c(C(C)C)c(O)c(O)c(C=O)c2c1O", "activity, negative = inhibition": "-29%"}
{"molecule": "CC(c1cc2ccccc2s1)N(O)C(N)=O", "note": "(stereo not given)", "activity, negative = inhibition": "-10.8%"}
{"molecule": "O=c1[nH]cnc2[nH]ncc12", "activity, negative = inhibition": "5.93%"}
{"molecule": "c1ccc([C@H]2CN3CCSC3=N2)cc1", "activity, negative = inhibition": "9.75%"}
{"molecule": "CCOC(=O)N1CCC(=C2c3ccc(Cl)cc3CCc3cccnc32)CC1", "activity, negative = inhibition": "-12%"}
{"molecule": "CC(C)NCC(O)COc1ccc(COCCOC(C)C)cc1", "note": "(stereo not given)", "activity, negative = inhibition": "-15.9%"}
{"molecule": "Cc1c(C)c2c(c(C)c1O)CCC(C)(COc1ccc(CC3SC(=O)NC3=O)cc1)O2", "note": "(stereo not given)", "activity, negative = inhibition": "-6.27%"}
{"molecule": "NC[C@H](O)c1ccc(O)c(O)c1", "activity, negative = inhibition": "-18.5%"}
{"molecule": "Cc1oncc1C(=O)Nc1ccc(C(F)(F)F)cc1", "activity, negative = inhibition": "-13.2% [at 20.6 µM]"}
{"molecule": "OC(CCN1CCCCC1)(c1ccccc1)C1CC2C=CC1C2", "note": "(stereo not given)", "activity, negative = inhibition": "-9.25%"}
